Test results published in PubChem BioAssay AID651567 (National Center for Advancing Translational Sciences (NCATS), 2012).
In all, about 1,200 compounds went through this assay and about 10 (0.8%) were called active. Not shown: some 4% with an inconclusive outcome. Calls come from the whole dose curve; as a rule, active = well fitted inhibition curve with a large enough effect; inconclusive = small, poorly fitted or top-dose-only effect; inactive = no such curve, though single readings can be large or run the other way. Shown is part of a subset that was picked to be rich in actives. A call without a number means that no potency is given here.

Experiment: qHTS Assay to Find Inhibitors of Chronic Active B-Cell Receptor Signaling: Hit Validation in OCI-Ly3 Assay
Conditions: OCI-Ly3 IkB-luciferase reporter, Chroma-Glo luminescence, 4 h; series mostly up to 46.1 µM
Source text: Diffuse large B-cell lymphoma (DLBCL) is the most common category of non-Hodgkin lymphoma, with ~20,000 new cases per year in the United States. DLBCL should be regarded as a collection of different neoplasms. Microarray gene expression analysis has defined two principal types of DLBCL, named for their similarity to normal B cell stages or activation states: a germinal center B-cell (GCB) type, and an activated B-cell (ABC) type. In ABC-DLBCL, a constitutive high-level activity of the NF-kappaB family of transcription factors has been observed (1) and NF-kappaB target genes are more highly expressed in ABC primary tumors than in GCB tumors. Functional studies have shown a constitutive high-level activity of the IkappaB (inhibitor of kappa-B) kinase (IKK) complex. […] Further analysis of DLBCL primary tumors for NF-kappaB target gene expression imply that although CARD11 is required for constitutive IKK activity in all ABC-DLBCL lines, mutations in CARD11 may be the root cause of IKK activation only in lines or tumors with such mutations. In other words, CARD11 mutations may explain NF-kappaB activation in only 10% of ABC-DLBCL cases. […] This process has been termed 'chronic active BCR signaling' (CABS). The goal of this screen is to find small-molecule inhibitors of the CABS pathway found in ABC-DLBCL lines using a cell-based assay that measures IkappaBalpa stability, which has already been extensively validated in the OCI-Ly3 line (PubChem AID:445; REF: 4). […] Hits from the primary screen were tested in this selectivity secondary assay. NIH Molecular Libraries Probe Production Network [MLPCN] NIH Chemical Genomics Center [NCGC] MLPCN Grant: R03 DA031086 PI Name: Dr. R. Eric Davis
Cells were seeded in 1536-well plates at 5000 cells/3ul in IMDM medium containing 0.5% FBS, w/o phenol red, L-glutamine, 25 mM HEPES, 3 mg/ml sodium bicarbonate. After centrifugation for 1 min. at 1000 rpm, 23 nl of compounds or DMSO were delivered to each well using a pin tool. Then 1ul 80ng/ml doxycycline was dispensed into white solid 1536-well plates and the plates were incubated at 37C/5% C02 in a cell incubator for 4 hrs. Then 4 ul Chroma-Glo luminescent substrate mix (Promega) was added to each well. The plate was incubated at R.T. for 10-15 min. The plates were measured on a ViewLux plate reader for green luminescence (540/20 nm filter) and red luminescence (618/8 nm filter). The green and red luminescent signals were corrected for red and green luminescence filter overlap using previously determined filter calibration constants (determined using the procedure outlined in the Promega Technical Manual). The %Activity was determined from the ratio of corrected green/red luminescent values. Green luminescent and ratio %Activity was determined by normalizing to the difference in signal between basal cells (0% Activity) and cells incubated with 10 uM of the proteasome inhibitor MG-132 (100% Activity). Red luminescent %Activity was normalized to the difference between red luminesence in basal cells (0%Activity) and zero luminescence (-100% Activity). Concentration-response curves were fitted to the signals arising from the green luminescence (I-kappa-B-alpha-luciferase fusion; IkB-luc) and the red luminescence (unfused luciferase; luc) as well as the calculated ratio. The concentration-effect curves were then classified based on curve quality (r2), response magnitude and degree of measured activity. Compounds were then categorized based on their concentration-response curves for all three datasets (Ikb-luc, luc and ratio).
Potency is the fitted concentration of half-maximal effect.

| Compound | Potency |
| --- | --- |
| Cc1c(CCC(=O)N[C@@H](CCCNC(N)=O)C(=O)O)c(=O)oc2cc3oc4c(c3cc12)CCCC4 | inactive |
| COc1ccc2c(c1)c(/C=N/Nc1nc3ccccc3[nH]1)c(C)n2C | inactive |
| CC1=Nc2ccccc2/C1=C\c1sc(Nc2ccc(C)cc2)nc1O | inactive |
| COc1ccc(C=C2c3ccccc3C(=O)c3ccccc32)c(OC)c1 | inactive |
| CCOC(=S)SCC(=O)Nc1nc(-c2ccc(Br)cc2)cs1 | inactive |
| COc1ccc(OC)c(-c2cc(C(=O)Nc3c(C)nn(Cc4ccccc4)c3C)no2)c1 | inactive |
| COc1ccc(NC(=O)C(=O)NCC2CCCN2S(=O)(=O)c2ccc(C)cc2)cc1 (stereo not drawn) | inactive |
| CCOc1ccc(Nc2cc(C)nc(-n3nc(C)cc3C)n2)cc1 | inactive |
| CC(C)Oc1ccccc1C1CC(=O)Nc2cc3c(cc21)OCCO3 (stereo not drawn) | inactive |
| Fc1ccc(/C=N/NC2=Nc3cccc4cccc2c34)cc1 | inactive |
| Nc1nc(SCc2nc(-c3ccccc3)no2)[nH]c(=O)c1-c1ccccc1 | inactive |
| CCOc1ccc2c(c1)C(C)=CC(C)(C)N2S(=O)(=O)c1ccc(NC(C)=O)cc1 | inactive |
| COc1cc2c(c(OC)c1OC)-c1ccc(OC)c(=O)cc1[C@@H](N(C)CC#CCO)CC2 | inactive |
| Cc1ccc2nc(SCC(=O)Nc3cc(C(F)(F)F)ccc3N3CCOCC3)[nH]c2c1 | inactive |
| CCCN1C(=O)C(=O)c2cc(Cl)ccc21 | inactive |
| CCOC(=O)c1ccc(-c2c(-c3cc(OC)c(OC)c(OC)c3)noc2C)cc1F | inactive |
| Cc1ccc(NC(=S)NNC(=S)Nc2ccc(C)cc2C)cc1 | inactive |
| Cc1ccc(N=Nc2c(C)[nH]n(C(N)=S)c2=O)cc1 | inactive |
| CCC1=Nc2cc(C(=O)NCc3ccco3)ccc2Sc2ccccc21 | inactive |
| Cc1cccc(Cn2cc(/C=C/[N+](=O)[O-])c3ccccc32)c1 | inactive |
| COc1ccc(Nc2nc(-c3c(C)nc4ncccn34)cs2)cc1 | inactive |
| COc1ccc(OC)c(C2C3=C(COC3=O)Nc3cc4c(cc32)OCO4)c1 (stereo not drawn) | inactive |
| Cn1c(O)c(N=NC(=S)Nc2ccccc2F)c2cc(S(=O)(=O)N3CCOCC3)ccc21 | 3.66 µM (active) |
| Nc1ccc(C(=O)n2c3ccccc3c3ccccc32)cc1 | inactive |
| COc1ccc(Nc2nc(N)nc(CCl)n2)cc1 | inactive |
| COc1ccc(C2=Nn3c(nnc3-c3ccccc3OC)SC2)cc1OC | inactive |

| Compound | Potency |
| --- | --- |
| COc1cc2c(cc1OC)-c1cc(NC3CCCC3)nc(=O)n1CC2 | inactive |
| CCN(CC)c1ccc(-c2nn3c(-c4ccccc4OC)nnc3s2)cc1 | inactive |
| CCOc1ccccc1/C=N/Nc1nc2c(N)ncnc2n1[C@H]1O[C@@H](CO)[C@H](O)[C@@H]1O | inactive |
| COc1ccc2[nH]c3c(c2c1)CCN1C(=O)C(CC(=O)NCC24CC5CC(CC(C5)C2)C4)C[C@H](C(=O)N2CCCCC2)[C@@]31C (stereo partly drawn) | inactive |
| Cc1ccc(-c2cc(C(=O)N/N=C/c3c(C)nn(-c4ccccc4)c3C)[nH]n2)cc1 | inactive |
| CCOC(=O)C1CCN(S(=O)(=O)c2c(Cl)ccc3nonc23)CC1 | inactive |
| Oc1ccccc1/C=N/Nc1ccnc(SCc2ccccc2)n1 | inactive |
| C[C@]12C=CC(=O)C=C1CC[C@@H]1[C@@H]2[C@@H](O)C[C@@]2(C)[C@H]1CC[C@]2(O)C(=O)COC(=O)CCC(=O)O | inactive |
| CCn1c(O)c(N=NC(=S)NCC2CCCO2)c2ccccc21 (stereo not drawn) | 20.6 µM (active) |
| Cc1cc(C)c(S(=O)(=O)Nc2ccc3c4c(cccc24)CC3)c(C)c1 | inactive |
| CCOC(=O)C1=C(O)c2ccccc2C(=O)/C1=C\c1ccc(CC)cc1 | inactive |
| Cc1ccc(/C=C/C(=O)c2nc3ccccc3[nH]2)cc1 | inactive |
| Oc1ccc(-c2nnc(Nc3cccc(O)c3)c3ccccc23)cc1 | inactive |
| COc1ccc(C(C)=O)cc1COC(=O)c1ccc(N)c([N+](=O)[O-])c1 | inactive |
| CCOC(=O)c1c(C)oc2c1cc(NS(=O)(=O)c1ccc(C(=O)O)cc1)c1ccccc12 | inactive |
| COc1ccccc1C(=O)Nc1ccccc1SC(=O)c1ccccc1OC | inactive |
| COc1ccc(CCNc2oc(-c3ccc(OC)c(OC)c3)nc2P(=O)(OC)OC)cc1OC | inactive |
| COc1ccc(C)cc1Nc1cc(C)nc2ncnn12 | inactive |
| CC[C@]12c3[nH]c4cc(CCC(=O)N(C)C)ccc4c3CCN1C(=O)[C@@H](CC(=O)NCC13CC4CC(CC(C4)C1)C3)C[C@@H]2C(=O)N1CCN(C(=O)c2ccco2)CC1 | inactive |
| Cc1ccccc1NC(=S)N=Nc1c(O)n(C)c2ccc(S(=O)(=O)N3CCOCC3)cc12 | inactive |
| COc1cc(/C=C/c2ccc3cccc(O)c3n2)c(Br)cc1O | inactive |
| Cc1nn(-c2ccccc2)c(C)c1/C=N/NC(=O)c1cc(-c2cccs2)[nH]n1 | 18.4 µM (active) |
| CCc1ccc(CCC(=O)Nc2sc3c(c2C#N)CCCC3)o1 | inactive |
| O=c1cc(-c2cccc(F)c2)[nH]c2ccccc12 | inactive |
| CCOc1ccc(C(=O)NC(=S)Nc2cccc(S(=O)(=O)NC3=NCCC3)c2)cc1 | inactive |
| COc1cccc(C2NC(=S)NC(C)=C2C(=O)c2ccccc2)c1OC (stereo not drawn) | inactive |

| Compound | Potency |
| --- | --- |
| COc1ccc(C2=NC(C)(C)Cc3cc(OC)c(OC)cc32)cc1OC | inactive |
| O=C(Nc1ccc(N2CCCC2)cc1)c1cc(Cl)ccc1Cl | inactive |
| COc1ccc(/C=C/C(=O)c2cc(Br)ccc2OC(=O)c2ccco2)cc1OC | inactive |
| Cc1[nH]n(C(N)=S)c(=O)c1N=Nc1ccc2ccccc2c1 | inactive |
| Nc1ncnc2c1ncn2C1OC(C(=O)NC2CC2)C(O)C1O (stereo not drawn) | inactive |
| COc1ccc(CN2C[C@H]3CCCN3c3cc(Br)ccc3S2(=O)=O)cc1 | inactive |
| Cc1cccc(NS(=O)(=O)c2ccc(-c3cnc(C4CC4)o3)cc2)c1C | inactive |
| CCc1ccccc1NC(=S)N=Nc1c(O)n(C)c2ccc(S(=O)(=O)N3CCOCC3)cc12 | inactive |
| Cc1ccc(OC/C(=N\O)C(C)(C)C)c([N+](=O)[O-])c1 | inactive |
| Oc1[nH]c2c(Cl)cc(Cl)cc2c1N=NC(=S)NCC1CCCO1 (stereo not drawn) | inactive |
| CCN(CC)c1ccc2c(C)c(CO)c(=O)oc2c1 | inactive |
| Cc1cccc(C)c1NS(=O)(=O)c1ccc(-c2cnc(C3CC3)o2)cc1 | inactive |
| COc1ccc(/C=N/Nc2nccnc2Cl)c(OC)c1 | inactive |
| Cc1cccc(OCCN2C(=O)C(=O)c3cc(C)ccc32)c1 | inactive |
| COc1cc2c(cc1OC)C(c1cc3cc(OC)c(OC)cc3[nH]c1=O)N(C(=O)C1CC1)CC2 (stereo not drawn) | inactive |
| O=C(N/N=C/c1ccc(O)cc1)c1[nH]c2ccc(Br)cc2c1-c1ccccc1 | inactive |
| COc1cc(S(=O)(=O)N2CCCCC2)ccc1NC(=O)/C=C/c1ccccc1 | inactive |
| CCO[C@H]1OC(C(=O)NCc2nc3ccccc3[nH]2)=C[C@@H](C2CC2)[C@@H]1CCCO | inactive |
| NC(=S)N/N=C1\CC(c2ccc3c(c2)OCCCO3)Oc2ccc(F)cc21 (stereo not drawn) | inactive |
| COc1ccccc1-c1nnc(Nc2nc3c(OC)cccc3s2)o1 | inactive |
| c1ccc(-c2cc(-c3nnc4n3N=C(c3ccc5ccccc5c3)CS4)[nH]n2)cc1 | inactive |
| COc1ccc(/C=C/C(=O)Nc2ccc(-n3nncc3-c3ccc(OC)c(OC)c3)cc2)cc1OC | inactive |
| COc1ccccc1NC(=O)N1CCC(c2nc3cc(C)c(C)cc3[nH]2)CC1 | inactive |
| O=C(O)CCCN1C(=O)/C(=C\c2ccccc2OCc2ccccc2)SC1=S | inactive |
| NNC(=O)c1[nH]c2ccccc2c1-c1ccccc1 | inactive |
| COc1cccc(Nc2sc(C(=O)c3ccc(Cl)cc3)c(N)c2C(=O)NCc2ccc(C)cc2)c1 | inactive |

| Compound | Potency |
| --- | --- |
| O=C(Nc1ccc([N+](=O)[O-])cc1)Nc1ccon1 | inactive |
| COc1ccc(OC)c(C2CC(=O)c3c([nH]c(C(=O)OC(C)C)c3C)C2)c1 (stereo not drawn) | inactive |
| Cc1[nH]n(C(N)=S)c(=O)c1N=Nc1cccc(Cl)c1 | 20.6 µM (active) |
| COc1ccc(-c2cc(C(F)(F)F)n3nc(C(=O)NCCCn4ccnc4)cc3n2)cc1 | inactive |
| CC1=Nc2cc(C(=O)NCc3ccco3)ccc2Sc2ccc(C)cc21 | inactive |
| Cc1cc(=O)c(C(=O)Nc2cccc(N3CCCC3=O)c2)nn1-c1ccccc1Cl | inactive |
| Cc1ccc2[nH]c(-c3cccc(F)c3)cc(=O)c2c1 | inactive |
| NC(=S)N=Nc1c(O)n(CCCl)c2ccccc12 | inactive |
| CC[C@]12c3[nH]c4cc(CCC(=O)N(C)C)ccc4c3CCN1C(=O)[C@@H](CC(=O)NC(C)(C)C)C[C@@H]2C(=O)N1CCN(C(=O)c2ccco2)CC1 | inactive |
| CCOC(=O)CSc1nc(C)c2cccc(C)c2n1 | inactive |
| CCOCCOC(=O)c1[nH]c2c(c1C)C(=O)CC(c1ccccc1)C2 (stereo not drawn) | inactive |
| CCCCC[C@H](O)/C=C/[C@@H]1[C@@H](CCCCCCC(=O)O)[C@@H](O)C[C@H]1O | inactive |
| C=C1C(O)[C@@H]2O[C@]3(CC[C@H](/C=C/C(C)[C@@H]4CC(C)=CC5(O[C@H](C[C@@](C)(O)CO)CCC5O)O4)O3)CC[C@H]2O[C@@H]1C(O)CC(C)[C@H]1OC2(CCCCO2)CCC1C (stereo partly drawn) | inactive |
| COc1cccc(-c2nnc(Nc3nc4c(F)cccc4s3)o2)c1 | inactive |
| CCN1C(=O)C(O)(C2COC(C)(C)CC2=O)c2cc(Br)ccc21 (stereo not drawn) | inactive |
| COc1cccc(CSc2nc3ccccc3cc2C=O)c1 | inactive |
| Cc1nc(NC(=S)Nc2ccccc2)sc1C | inactive |
| CC(=O)N1c2ccc(C)cc2C(c2ccccc2)CC1C (stereo not drawn) | inactive |
| CCCCC[C@H](O)/C=C/C1=C(CCCCCCC(=O)O)C(=O)CC1 | inactive |
| Cc1nnc(C)n1/N=C/c1cc2ccccc2nc1Cl | inactive |
| CCOc1cc(CNc2ccc3c(c2)OCCO3)cc(Br)c1OCC | inactive |
| COc1ccc(COC(=O)C2=C(C)NC(=O)NC2c2cc(Br)c(O)c(OC)c2)cc1 (stereo not drawn) | inactive |
| O=C(/C=C/c1ccccc1Cl)c1cccnc1 | inactive |
| COc1ccc(-c2c(C)nn3c(N)c(C#N)cnc23)cc1OC | inactive |
| COC(=O)c1cccc(-n2sc3ccccc3c2=O)c1 | inactive |
